From the supplement of paper PMC10849652
Targets with a hit are over-represented here; the source holds about 8,800 in all. About 0.5% of all pairs of compound and target were hits.

Compound: CCCS(=O)(=O)Nc1ccc(F)c(C(=O)c2c[nH]c3ncc(Cl)cc23)c1F
Test: log2 fold change, soluble protein after heating vs DMSO (PISA); higher = thermal stabilisation; K562 lysate, 10 uM; active = over 0.2 and 3.5 SD of the protein, either way, in both replicates (recomputed)
Outline: (§1)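 Dounce homogenisation of K562 pellets in PBS pH 7.4 with 1 mM MgCl2 produced a crude extract, used at 1 mg/mL protein. Exposure to 10 μM compound lasted 30 min, and aliquots were then heated for 3 min across 48°C-58°C, pooled and brought to 0.5% NP-40 at 4°C. The supernatant after 21,000xg for 90 min was quantified by TMTpro 16plex LC-MS/MS with channel sums equalised. Duplicate values are given as log-two fold change in thermal stability relative to solvent controls.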

Sequence of UniProt O95644 (O95644 whole entry, looked up): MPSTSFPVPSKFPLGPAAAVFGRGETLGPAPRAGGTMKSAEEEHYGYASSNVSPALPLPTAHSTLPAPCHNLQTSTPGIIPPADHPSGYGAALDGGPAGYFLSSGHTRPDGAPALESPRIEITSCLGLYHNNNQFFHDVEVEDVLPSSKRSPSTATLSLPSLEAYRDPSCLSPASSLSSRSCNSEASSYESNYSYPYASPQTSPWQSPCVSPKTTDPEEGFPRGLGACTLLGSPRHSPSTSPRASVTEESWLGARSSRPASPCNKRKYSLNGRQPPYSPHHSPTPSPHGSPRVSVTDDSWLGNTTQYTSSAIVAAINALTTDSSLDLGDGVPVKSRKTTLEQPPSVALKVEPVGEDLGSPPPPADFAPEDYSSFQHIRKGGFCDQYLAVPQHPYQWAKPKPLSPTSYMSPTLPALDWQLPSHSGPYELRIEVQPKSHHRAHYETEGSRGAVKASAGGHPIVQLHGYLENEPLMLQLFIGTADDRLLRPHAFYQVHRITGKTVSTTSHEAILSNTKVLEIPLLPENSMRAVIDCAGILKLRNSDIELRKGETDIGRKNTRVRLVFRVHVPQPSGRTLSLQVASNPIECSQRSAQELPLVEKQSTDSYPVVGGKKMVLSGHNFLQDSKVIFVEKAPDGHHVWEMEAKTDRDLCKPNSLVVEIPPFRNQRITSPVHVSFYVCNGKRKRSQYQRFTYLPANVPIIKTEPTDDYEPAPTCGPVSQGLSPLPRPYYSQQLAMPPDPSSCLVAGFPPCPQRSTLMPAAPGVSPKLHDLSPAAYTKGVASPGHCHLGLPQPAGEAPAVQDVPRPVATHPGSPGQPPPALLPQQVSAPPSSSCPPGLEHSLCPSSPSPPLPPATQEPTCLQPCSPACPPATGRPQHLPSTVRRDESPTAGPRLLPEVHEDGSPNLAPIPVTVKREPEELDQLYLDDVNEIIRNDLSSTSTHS
Sequence of UniProt P52179 (P52179 whole entry, looked up): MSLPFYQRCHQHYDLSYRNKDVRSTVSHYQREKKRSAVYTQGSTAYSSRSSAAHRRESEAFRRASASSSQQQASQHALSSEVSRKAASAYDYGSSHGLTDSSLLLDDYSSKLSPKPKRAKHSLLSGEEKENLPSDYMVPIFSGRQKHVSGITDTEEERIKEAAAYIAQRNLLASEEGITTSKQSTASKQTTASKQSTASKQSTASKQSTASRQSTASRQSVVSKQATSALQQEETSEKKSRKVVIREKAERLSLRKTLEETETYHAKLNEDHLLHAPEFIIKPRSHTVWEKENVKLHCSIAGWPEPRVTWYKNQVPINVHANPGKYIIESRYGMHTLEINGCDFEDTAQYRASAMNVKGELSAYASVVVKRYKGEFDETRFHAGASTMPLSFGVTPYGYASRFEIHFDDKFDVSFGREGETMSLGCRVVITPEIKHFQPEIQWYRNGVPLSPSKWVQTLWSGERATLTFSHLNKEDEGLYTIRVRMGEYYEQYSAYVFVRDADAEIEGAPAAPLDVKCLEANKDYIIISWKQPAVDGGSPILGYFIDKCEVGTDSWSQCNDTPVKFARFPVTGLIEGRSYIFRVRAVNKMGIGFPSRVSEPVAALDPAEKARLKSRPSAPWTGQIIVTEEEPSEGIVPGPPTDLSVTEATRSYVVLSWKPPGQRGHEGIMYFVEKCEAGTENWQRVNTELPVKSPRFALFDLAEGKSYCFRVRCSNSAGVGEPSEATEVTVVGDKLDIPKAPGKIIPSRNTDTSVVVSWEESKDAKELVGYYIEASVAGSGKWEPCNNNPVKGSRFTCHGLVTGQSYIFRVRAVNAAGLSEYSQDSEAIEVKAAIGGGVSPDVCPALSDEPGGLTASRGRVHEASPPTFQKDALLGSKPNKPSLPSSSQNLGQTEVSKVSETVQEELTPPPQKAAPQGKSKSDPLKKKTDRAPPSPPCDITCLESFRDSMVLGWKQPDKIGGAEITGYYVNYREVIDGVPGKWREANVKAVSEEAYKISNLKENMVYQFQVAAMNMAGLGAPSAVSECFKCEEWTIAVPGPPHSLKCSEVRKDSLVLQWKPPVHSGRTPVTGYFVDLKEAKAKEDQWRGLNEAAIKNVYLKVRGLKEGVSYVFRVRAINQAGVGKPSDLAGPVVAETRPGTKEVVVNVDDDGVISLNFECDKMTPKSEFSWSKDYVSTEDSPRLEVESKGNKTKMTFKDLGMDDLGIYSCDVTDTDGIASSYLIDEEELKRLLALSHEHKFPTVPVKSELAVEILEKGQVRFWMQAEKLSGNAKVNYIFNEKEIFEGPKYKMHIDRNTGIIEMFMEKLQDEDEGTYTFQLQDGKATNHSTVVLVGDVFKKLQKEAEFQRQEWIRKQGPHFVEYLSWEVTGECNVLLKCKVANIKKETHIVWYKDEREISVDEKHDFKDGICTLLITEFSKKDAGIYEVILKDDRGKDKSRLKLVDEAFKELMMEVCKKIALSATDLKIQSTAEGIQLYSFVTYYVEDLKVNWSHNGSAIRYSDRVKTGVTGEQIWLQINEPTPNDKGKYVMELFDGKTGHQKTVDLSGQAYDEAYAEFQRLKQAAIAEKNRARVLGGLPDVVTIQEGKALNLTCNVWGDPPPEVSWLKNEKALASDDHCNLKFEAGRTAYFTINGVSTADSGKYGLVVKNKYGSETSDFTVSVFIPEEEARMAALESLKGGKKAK
Sequence of UniProt Q8TDX7 (Q8TDX7 whole entry, looked up): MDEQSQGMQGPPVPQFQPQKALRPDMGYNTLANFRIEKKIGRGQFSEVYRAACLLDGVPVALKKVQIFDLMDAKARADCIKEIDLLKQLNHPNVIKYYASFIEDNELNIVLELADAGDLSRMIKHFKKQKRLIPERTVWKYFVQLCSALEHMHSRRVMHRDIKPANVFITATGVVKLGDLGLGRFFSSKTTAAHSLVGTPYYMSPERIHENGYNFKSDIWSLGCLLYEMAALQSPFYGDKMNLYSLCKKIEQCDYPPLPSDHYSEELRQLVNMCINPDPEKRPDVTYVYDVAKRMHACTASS
Sequence of UniProt Q9Y6C9 (Q9Y6C9 whole entry, looked up): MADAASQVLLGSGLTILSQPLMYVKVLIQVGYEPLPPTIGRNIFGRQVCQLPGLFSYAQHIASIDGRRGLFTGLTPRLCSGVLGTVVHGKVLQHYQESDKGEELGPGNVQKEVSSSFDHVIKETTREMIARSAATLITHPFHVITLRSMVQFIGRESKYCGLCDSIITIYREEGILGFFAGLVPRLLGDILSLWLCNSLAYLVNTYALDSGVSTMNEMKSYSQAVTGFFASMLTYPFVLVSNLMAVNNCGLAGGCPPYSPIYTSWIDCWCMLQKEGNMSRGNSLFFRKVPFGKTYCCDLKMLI
Sequence of UniProt Q13469 (Q13469 whole entry, looked up): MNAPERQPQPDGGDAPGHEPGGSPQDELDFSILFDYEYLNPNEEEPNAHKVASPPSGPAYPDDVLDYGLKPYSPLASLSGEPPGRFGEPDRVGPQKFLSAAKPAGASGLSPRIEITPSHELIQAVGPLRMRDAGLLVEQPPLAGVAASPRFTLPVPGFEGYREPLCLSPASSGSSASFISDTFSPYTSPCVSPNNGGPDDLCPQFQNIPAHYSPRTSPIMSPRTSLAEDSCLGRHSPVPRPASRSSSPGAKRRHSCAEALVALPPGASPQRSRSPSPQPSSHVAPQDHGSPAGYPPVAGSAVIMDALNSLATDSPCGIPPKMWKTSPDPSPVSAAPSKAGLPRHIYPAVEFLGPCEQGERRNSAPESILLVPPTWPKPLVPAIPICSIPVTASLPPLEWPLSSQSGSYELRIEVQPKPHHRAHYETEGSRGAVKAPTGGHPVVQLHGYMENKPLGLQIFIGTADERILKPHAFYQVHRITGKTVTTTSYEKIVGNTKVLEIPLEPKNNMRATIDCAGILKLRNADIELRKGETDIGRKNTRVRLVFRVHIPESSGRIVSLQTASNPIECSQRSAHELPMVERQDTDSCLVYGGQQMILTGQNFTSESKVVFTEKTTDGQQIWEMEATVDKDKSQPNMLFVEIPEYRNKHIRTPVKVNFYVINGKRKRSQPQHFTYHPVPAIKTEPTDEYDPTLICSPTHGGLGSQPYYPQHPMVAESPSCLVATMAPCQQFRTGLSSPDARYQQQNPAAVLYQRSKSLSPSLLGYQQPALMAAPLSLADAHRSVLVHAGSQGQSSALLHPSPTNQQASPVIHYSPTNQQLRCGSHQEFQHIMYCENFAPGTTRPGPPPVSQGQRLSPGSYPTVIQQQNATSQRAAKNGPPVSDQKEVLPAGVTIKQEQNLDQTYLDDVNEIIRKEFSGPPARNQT
Sequence of UniProt Q9UDX5 (Q9UDX5 whole entry, looked up): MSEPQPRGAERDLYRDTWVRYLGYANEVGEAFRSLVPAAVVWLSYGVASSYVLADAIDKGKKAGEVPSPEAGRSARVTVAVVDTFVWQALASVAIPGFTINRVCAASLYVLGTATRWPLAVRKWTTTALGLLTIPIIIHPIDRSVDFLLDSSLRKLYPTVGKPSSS
Sequence of UniProt Q9Y314 (Q9Y314 whole entry, looked up): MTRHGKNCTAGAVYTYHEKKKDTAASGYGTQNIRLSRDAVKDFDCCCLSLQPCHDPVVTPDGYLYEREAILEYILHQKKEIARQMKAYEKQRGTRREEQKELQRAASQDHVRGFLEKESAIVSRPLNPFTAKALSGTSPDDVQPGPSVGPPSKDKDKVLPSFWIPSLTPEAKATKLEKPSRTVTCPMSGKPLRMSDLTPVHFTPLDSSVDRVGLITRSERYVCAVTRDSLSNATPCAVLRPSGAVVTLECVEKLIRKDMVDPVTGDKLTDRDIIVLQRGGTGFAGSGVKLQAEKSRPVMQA
Sequence of UniProt Q147X3 (Q147X3 whole entry, looked up): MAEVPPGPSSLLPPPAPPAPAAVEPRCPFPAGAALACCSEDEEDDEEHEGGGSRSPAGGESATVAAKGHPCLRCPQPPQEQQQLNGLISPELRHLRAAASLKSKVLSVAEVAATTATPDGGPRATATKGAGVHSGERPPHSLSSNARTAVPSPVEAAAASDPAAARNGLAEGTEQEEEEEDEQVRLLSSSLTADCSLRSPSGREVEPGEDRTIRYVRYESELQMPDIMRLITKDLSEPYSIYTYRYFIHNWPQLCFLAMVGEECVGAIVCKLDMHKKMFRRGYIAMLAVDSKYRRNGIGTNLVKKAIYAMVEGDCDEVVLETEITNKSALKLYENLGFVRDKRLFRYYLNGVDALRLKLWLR

log2 fold change, inactive:
NAA30 (UniProt Q147X3) 0.009, NUDT5 (UniProt Q9UKK9) -0.001, NOSIP (UniProt Q9Y314) 0.034, MTFP1 (UniProt Q9UDX5) 0.031, NFATC1 (UniProt O95644) 0.058, MYOM1 (UniProt P52179) -0.082, MTCH2 (UniProt Q9Y6C9) 0.008, PAK1 (UniProt Q13153) 0.001, NFATC2 (UniProt Q13469) 0.032, NOC2L (UniProt Q9Y3T9) 0.021, NEK7 (UniProt Q8TDX7) 0.024

Compound: CCN(CCCOc1ccc2c(Nc3cc(CC(=O)Nc4cccc(F)c4)[nH]n3)ncnc2c1)CCOP(=O)(O)O [barasertib]
Test: as above
Outline: as §1

log2 fold change, inactive:
ORC2 (UniProt Q13416) 0.003, NIPSNAP3A (UniProt Q9UFN0) -0.04, N6AMT1 (UniProt Q9Y5N5) 0.113, OTUD7B (UniProt Q6GQQ9) 0.116, MSH2 (UniProt P43246) 0.007, MRPL53 (UniProt Q96EL3) 0.032, NFKBIE (UniProt O00221) 0.174, NCAPH2 (UniProt Q6IBW4) 0.058, MRPS18A isoform 2 (UniProt Q9NVS2) 0.037, NOB1 (UniProt Q9ULX3) -0.053, NCAPG2 (UniProt Q86XI2) 0.016, NUMB (UniProt P49757) 0.028, OARD1 (UniProt Q9Y530) -0.01, NF1 (UniProt P21359) 0.029, NTMT1 (UniProt Q9BV86) 0.026, MYD88 isoform 6 (UniProt Q99836) -0.002, NUSAP1 (UniProt Q9BXS6) -0.002, MVB12A (UniProt Q96EY5) -0.04, NAT1 (UniProt P18440) -0.104, MSH3 (UniProt P20585) -0.001, NCK1 (UniProt P16333) -0.008, NGLY1 (UniProt Q96IV0) 0.043, NOA1 (UniProt Q8NC60) 0.043, NUB1 (UniProt Q9Y5A7) 0.028, NAA30 (UniProt Q147X3) 0.037, NUDT5 (UniProt Q9UKK9) -0.042, NOSIP (UniProt Q9Y314) 0.012, MTFP1 (UniProt Q9UDX5) 0.012, NFATC1 (UniProt O95644) -0.015, MYOM1 (UniProt P52179) 0.021, MTCH2 (UniProt Q9Y6C9) -0.02, PAK1 (UniProt Q13153) -0.001, NFATC2 (UniProt Q13469) 0.011, NOC2L (UniProt Q9Y3T9) 0.028, NEK7 (UniProt Q8TDX7) 0.002

Compound: CC[C@@H]1C(=O)N(C)c2cnc(Nc3ccc(C(=O)NC4CCN(C)CC4)cc3OC)nc2N1C1CCCC1
Test: as above
Outline: as §1

log2 fold change, inactive:
ORC2 (UniProt Q13416) -0.077, NIPSNAP3A (UniProt Q9UFN0) 0.043, N6AMT1 (UniProt Q9Y5N5) 0.005, OTUD7B (UniProt Q6GQQ9) -0.029, MSH2 (UniProt P43246) -0.033, MRPL53 (UniProt Q96EL3) 0.069, NFKBIE (UniProt O00221) 0.081, NCAPH2 (UniProt Q6IBW4) 0.027, MRPS18A isoform 2 (UniProt Q9NVS2) 0.073, NOB1 (UniProt Q9ULX3) -0.045, NCAPG2 (UniProt Q86XI2) -0.055, NUMB (UniProt P49757) 0.06, OARD1 (UniProt Q9Y530) -0.01, NF1 (UniProt P21359) -0.044, NTMT1 (UniProt Q9BV86) -0.029, MYD88 isoform 6 (UniProt Q99836) -0.042, NUSAP1 (UniProt Q9BXS6) 0.073, MVB12A (UniProt Q96EY5) 0.094, NAT1 (UniProt P18440) 0.003, MSH3 (UniProt P20585) 0.036, NCK1 (UniProt P16333) 0.068, NGLY1 (UniProt Q96IV0) -0.102, NOA1 (UniProt Q8NC60) 0.029, NUB1 (UniProt Q9Y5A7) -0.052, NAA30 (UniProt Q147X3) 0.043, NUDT5 (UniProt Q9UKK9) 0.043, NOSIP (UniProt Q9Y314) 0.017, MTFP1 (UniProt Q9UDX5) 0.036, NFATC1 (UniProt O95644) 0.001, MYOM1 (UniProt P52179) 0.049, MTCH2 (UniProt Q9Y6C9) 0.021, PAK1 (UniProt Q13153) -0.002, NFATC2 (UniProt Q13469) 0.03, NOC2L (UniProt Q9Y3T9) -0.029, NEK7 (UniProt Q8TDX7) -0.006
